Compound activity deposited in PubChem by several laboratories.
CYP2C19 activ: cytochrome P450 2C19 (human) activation; P33261; recombinant CYP2C19, luciferin-H EGE luminescence; hits give high values; 0 = fully inhibited enzyme, 1 = untreated enzyme; activation factor at 5 µM; 96,000 tested, under 10 active; AID 1025;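 active means activation factor of at least 2 at 5 µM in the primary screen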;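 further: 0 = wells with 2.5 mM tranylcypromine and 1 = vehicle-only wells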
Target sequence (P33261 whole entry, looked up): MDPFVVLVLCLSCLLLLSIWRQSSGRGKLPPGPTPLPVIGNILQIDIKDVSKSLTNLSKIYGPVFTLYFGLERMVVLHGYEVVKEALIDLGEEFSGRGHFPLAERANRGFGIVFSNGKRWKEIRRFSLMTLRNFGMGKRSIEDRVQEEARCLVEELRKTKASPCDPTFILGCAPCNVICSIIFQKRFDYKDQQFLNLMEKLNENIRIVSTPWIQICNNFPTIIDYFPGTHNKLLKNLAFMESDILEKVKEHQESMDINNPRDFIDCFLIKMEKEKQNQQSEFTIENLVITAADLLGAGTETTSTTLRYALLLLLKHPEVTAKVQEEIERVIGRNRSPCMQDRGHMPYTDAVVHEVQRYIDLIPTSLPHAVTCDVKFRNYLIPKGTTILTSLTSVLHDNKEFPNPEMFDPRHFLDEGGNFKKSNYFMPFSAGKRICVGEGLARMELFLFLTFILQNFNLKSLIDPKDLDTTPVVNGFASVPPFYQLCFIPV
CYP2C19 inh: blocks human cytochrome P450 2C19 | CYP2C19 Supersomes, luciferin-H EGE luminescence, 30 min | inhibition, % at 5 µM | actives 21% (n = 96,000) | AID 778;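 active means CYP2C19 inhibition above a set limit at 5 µM in the primary screen, cut at about 50% in these data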;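 further: plate controls were negative control wells for no effect and 2.5 mM tranylcypromine positive control for full effect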
DAT uptake mod: human DAT dopamine uptake with cocaine, either direction | LLC-PK1 hDAT cells, [14C]-dopamine uptake with cocaine IC80; actives deviate in either direction | Q01959 | B-score at 10 µM | actives 1.3% (n = 110,000);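 active means Z score or B-score, a plate-position-corrected score, falls beyond the plate's 99.7% confidence bounds, in either direction; inactive means both scores lie inside the 99.7% bounds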;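 further: scored against the spread of the other compound wells on the same plate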
D1 allo mod: D1 dopamine receptor (human) allosteric modulation. P21728. HEK293 D1, CRE-luciferase, dopamine EC30 potentiation; actives deviate in either direction. B-score at 10 µM. actives 5.9% (n = 58,000);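 active means luminescence count or its row- and column-corrected plate score outside the 99.7% band of the plate's sample wells, on either side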
CYP2C9 act: activators of human CYP2C9; recombinant CYP2C9, luciferin-H conversion, luminescence; hits give high values; factor 1 = untreated enzyme, 0 = blocked; activation factor at 5 µM; actives 1.4% (n = 96,000);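 active means activation factor of 2 or more for CYP2C9 at a 5 µM dose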;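 further: 0 = sulfaphenazole-blocked wells and 1 = vehicle-only wells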
CYP2C9 inhib: human CYP2C9 inhibition. CYP2C9 Supersomes, luciferin-H conversion, luminescence. actives 20% (n = 96,000). inhibition, % at 5 µM. AID 777;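 active means blocking of liver enzyme CYP2C9 beyond about 50% at 5 µM, limit read from the data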
* marks the source's active call; other numbers are inactive results; . = no result given. An excerpt weighted towards active compounds, which were near 28% of everything screened.

SMILES	CYP2C19 activ	CYP2C19 inh	DAT uptake mod	D1 allo mod	CYP2C9 act	CYP2C9 inhib
Cc1cc(NC(=O)CSc2nc3c(c(=O)n(C)c(=O)n3C)n2C(C)C)no1	0.8	20	0.27	.	0.8	20
COc1ccc2oc(=O)c(C(=O)N3CCN(c4ccccc4C)CC3)cc2c1	1	1	1.6	-0.48	1	0
CCOC(=O)C(C)Sc1ncc(OC)c(=O)[nH]1 (stereo not drawn)	1	3	-0.89	.	1	-3
Cc1ccccc1/C(N)=N/OC(=O)/C=C/c1ccccc1	1	4	-0.067	.	1.2	-21
COCCN1C(=O)c2oc3cc(C)c(C)cc3c(=O)c2C1c1ccc(O)cc1 (stereo not drawn)	.	.	0.51	3	.	.
O=S(=O)(CCc1nc2ccccc2s1)c1ccc2ccccc2c1	0.9	12	0.24	.	1.8	-83
O=C(Nc1ccc(CN2CCOCC2)cc1)c1ccc(-c2cc(Cl)ccc2Cl)o1	0.5	55*	2.2	.	0.3	65*
CC1(C)Cc2c(sc3nc(-c4ccccc4)n(N)c(=O)c23)CO1	1	2	-1.5	.	1	0
COc1cc2[nH]c3c(N4CCN(c5ccc(Cl)cc5)CC4)ncnc3c2cc1OC	1	4	-1.1	.	0.9	6
Cn1c(COc2ccccc2)nnc1SCCC(=O)Nc1ccccc1	0.3	74*	0.17	1.2	0.1	88*
CC(=O)Nc1ccc(N2CCN(C(=O)c3cccs3)CC2)cc1	0.9	6	-8.2*	0.011	1	2
COCCn1nnnc1CN1CCC(Cc2ccccc2)CC1	.	.	0.078	-0.58	.	.
O=C(NCc1ccc(OC(F)(F)F)cc1)C1CC(c2ccccc2[N+](=O)[O-])=NO1 (stereo not drawn)	0.8	23	0.94	.	3.1*	-213
Cc1occc1C(=O)NCc1ccccc1F	0.5	45	0.16	0.3	0.5	51*
COC(=O)c1ccccc1NC(=O)CSc1n[nH]c(C)n1	.	.	0.12	.	.	.
CCOc1ccc(NC(=O)C(C)O)c(NS(=O)(=O)c2ccc(CCNC(C)=O)cc2)c1 (stereo not drawn)	0.8	16	-0.23	-0.17	0.9	7
CC1(C)C(c2cccs2)=[N+]([O-])C2(CCCCC/C2=N\NC(N)=O)N1O (stereo not drawn)	1.1	-13	0.78	.	1.1	-14
Nc1c(NCCN2CCOCC2)c2ccccc2oc1=O	0.9	13	-0.54	-0.54	1.1	-9
O=c1c2ccccc2nc(SCc2ccccc2)n1Cc1ccco1	0.9	9	0.16	1.2	0.6	37
COc1cccc(/C=N/NC(=O)c2ccc(OCc3cccc(Br)c3)cc2)c1	0.5	50	1.3	.	0.2	84*
CCC(=O)NC1=C(NC(C)c2ccccc2)C(=O)c2ccccc2C1=O (stereo not drawn)	0.7	30	-0.12	.	0.5	52*
O=C1CC(c2ccccc2)Cc2nc3nc(C(F)(F)F)nn3cc21 (stereo not drawn)	0.5	49	-0.4	.	0.4	62*
CCOc1ccc(S(=O)(=O)n2nnc3ccccc32)cc1C	1.1	-7	-0.13	0.61	1.2	-24
CCCCn1c(N)c(N(CCC(C)C)C(=O)CSc2nnc(C)s2)c(=O)[nH]c1=O	0.8	16	0.019	0.1	1	4
CC1=CCC2C(=O)N(c3ccc(C)c(Br)c3)C(=O)C2C1 (stereo not drawn)	1	4	-0.77	0.092	0.9	14
SMILES	CYP2C19 activ	CYP2C19 inh	DAT uptake mod	D1 allo mod	CYP2C9 act	CYP2C9 inhib
C=CCOc1ccc(/C(O)=C2/C(=O)C(=O)N(CCCn3ccnc3)C2c2cccs2)cc1 (stereo not drawn)	0.7	31	0.33	1	0.6	38
Fc1ccccc1N1CCN(Cc2nc(-c3ccc(Cl)cc3Cl)no2)CC1	0.6	38	-0.15	0.09	0.4	61*
COc1cc(NC(=O)c2ncn[nH]2)cc(OC)c1OC	.	.	-0.16	0.31	.	.
CCOc1ccc(NC2=NCCC(=O)N2Cc2cccs2)cc1	0.5	50*	0.12	0.21	0.4	56*
O=C(NC1CC2CCCC(C1)N2S(=O)(=O)c1ccccc1)C1CCCCC1 (stereo not drawn)	0.7	27	0.58	.	0.4	60*
O=C(/C(=C/O)N=Nc1ccc(Cl)cc1)c1ccncc1	0.3	66*	-0.061	.	0.5	46
CCn1c(SCC(=O)Nc2ccc(N3CCOCC3)cc2)nnc1-c1ccc(OC)cc1	1	0	0.93	.	0.7	32
O=C(Nc1ccccc1N1CCOCC1)c1ccc2c(c1)C(=O)N(Cc1ccncc1)C2=O	0.2	79*	0.35	-0.066	0.2	84*
COc1ccccc1NC(=O)C(=O)NNC(=O)c1ccco1	1	-4	0.89	.	1.1	-11
COc1cccc(-c2nc(CS(=O)CC(=O)NCc3ccccc3Cl)c(C)o2)c1 (stereo not drawn)	0.7	30	0.3	1.8	0.4	64*
CCN1CCN(CC(=O)n2c3c(c4ccccc42)CC(C)CC3)CC1 (stereo not drawn)	0.5	51*	0.35	0.85	1	-2
Fc1ccc(CSc2nc3ccccc3[nH]2)c2ccccc12	0	99*	0.96	.	0	98*
O=C(OCC#CCSc1nnc(-c2cccc3ccccc23)o1)c1ccco1	1	2	0.65	.	2.1*	-107
CCOC(=O)c1ccc(NC(=O)CN(c2ccc(C)cc2)S(=O)(=O)c2c(C)nn(C)c2C)cc1	0.7	26	0.41	.	0.8	22
Cc1cccc(OCCSc2cc(C)nc(N)n2)c1	0.4	55*	0.49	1	1.1	-8
O=C1NC(c2ccccc2)C(C(=O)c2cccs2)=C1O (stereo not drawn)	1	-2	-1.3	-0.82	1	0
Cc1cc(Cl)c(OCCCn2cncn2)c(Br)c1	0.1	94*	0.8	-0.038	0.6	43
Fc1cccc(C[n+]2csc3ccccc32)c1	0.6	37	-1.1	.	0.4	62*
CCOC(=O)C[C@H]1c2ccccc2S(=O)(=O)N1Cc1ccc(Cl)cc1	.	.	0.25	.	.	.
O=C(COc1cccc(NC(=O)c2ccco2)c1)c1ccc(F)cc1	0.6	44	-0.4	-0.0021	0.8	22
Fc1ccc(CN2CCCCCCC2)cc1F	0.7	27	0.005	-0.26	0.9	6
COC(=O)C1=C(N)c2c(F)cccc2C1(C#N)c1ccc(F)cc1 (stereo not drawn)	0.3	66*	-0.056	.	0.6	37
CSc1ccc(S(=O)(=O)NCc2ccc(Cl)cc2Cl)cc1	0.1	86*	-0.5	.	2.4*	-136
CCC(=O)Nc1ccc2c(c1)C(=O)c1ccccc1C2=O	0.9	6	1.4	.	0.4	58*
CCOC(=O)C1=C(C)NC(=O)NC1c1ccco1 (stereo not drawn)	1.1	-13	-0.83	-0.07	1	-2
O=C(NC1CCCCCCC1)c1cnccn1	0.4	63*	0.54	-0.22	0.9	6
COCC(=O)Nc1cc(OC)ccc1OC	0.9	6	-0.71	0.6	1.2	-21
CC(=O)c1cccc(NC(=O)C2CCN(S(=O)(=O)c3ccc(C)cc3)CC2)c1	.	.	0.16	0.41	.	.
COc1ccc(Br)cc1-c1noc(-c2ccncc2)n1	0.8	22	0.35	1.2	1	-1
